# High-throughput results from PubChem.
# This is one part of a sample in which hits are shown more often than they occur.
# GIRK2 activator: GIRK2 channel activators by thallium flux. P48051. HEK293 GIRK2/NPY4 cells, thallium flux fluorescence. 34,000 tested, under 10 active. activation (% efficacy), % for hits at 37.5 µM;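 active = primary screen hit, no activity in plain HEK293 cells, and in GIRK2-only cells above 5% efficacy rising with concentration; inactive = the rest, including fluorescent compounds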;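 note: efficacy is normalized control-subtracted fluorescence 15 s after thallium addition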
# GluA2 TARP mod: modulates AMPAR-stargazin complexes; O88602+P19491; HEK293 GluA2+stargazin, membrane potential dye (FDSS), glutamate EC50; hits were called plate by plate, in both directions; calls only at 30 µM; 40,000 tested, 3.5% active; AID 1259245;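 active = any of four per-well response measures lying three or more SD from its plate-wide compound average, in either direction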
# Numbers without * were called inactive; i = inactive; · = no result given; + = active, no number.
SMILES,GIRK2 activator,GluA2 TARP mod
COc1ccc(N(Cc2cccc(C)c2)S(=O)(=O)c2ccc3nncn3c2)cc1,i,+
O=C(CCc1csc(NS(=O)(=O)c2ccccc2)n1)Nc1nc2ccccc2s1,i,i
O=C(CSCc1ccccc1)Nc1nc(-c2ccc3c(c2)OCO3)cs1,i,i
O=C(NCc1ccccc1)C(=O)c1cn(CC(=O)N2CCOCC2)c2ccccc12,·,i
COc1ccccc1Nc1nc(N2CCOCC2)c2ccccc2n1,·,+
O=c1c2cc(-c3ccc(F)cc3)nn2ccn1Cc1nc(-c2cccc(Cl)c2)no1,i,i
COCCN1CCC(CNS(=O)(=O)c2ccc(OC)c(Cl)c2)CC1,i,i
Cn1c(-c2ccccn2)nn(CCNC(=O)C2(c3ccc(Cl)cc3)CCCC2)c1=O,i,+
O=C(NCC1CCN(C(=O)c2ccccc2F)CC1)C(=O)Nc1ccon1,i,i
O=C(Nc1sc2ccccc2c(=O)c1-c1ccc(Br)cc1)c1ccco1,i,i
O=C(NCc1cccc2ccccc12)Nc1ccc(Cl)c(N2CCCS2(=O)=O)c1,i,+
COc1cccc(C(=O)NCC2CCN(S(C)(=O)=O)CC2)c1OC,i,i
O=C(CCC1CCCCC1)NCCn1ncc2c(N3CCCCCC3)ncnc21,i,i
Cc1c(C(=O)Nc2sc3c(c2C#N)CCCC3)nnn1-c1ccccc1F,i,i
Cc1ccc(S(=O)(=O)N2CCN(C(=S)c3cccc(Br)c3)CC2)cc1,·,i
CS(=O)(=O)c1ccc(C(=O)Nc2nnc(-c3cccnc3)o2)cc1,i,+
CN(C1CCCC1)S(=O)(=O)c1ccc(C(=O)Nc2nc3ccccc3s2)cc1,·,i
Cc1ccc(Cl)cc1N1CCN(C(=O)c2cc3cc(Br)ccc3oc2=O)CC1,i,i
O=C(Cn1nc(S(=O)(=O)c2ccccc2)ccc1=O)Nc1ccc(Cl)cc1,i,+
Cc1cc(C(=O)Nc2ccc(N3CCCC3=O)cc2)ccc1[N+](=O)[O-],i,i
CCCN1C(=O)NC2(CCN(C(=O)C3CCCCC3)CC2)C1=O,i,i
O=S(=O)(CCCOc1ccc2c(c1)OCO2)N1CCc2ccccc21,i,i
Cc1nn(C2CCS(=O)(=O)C2)c2nc(-c3ccco3)cc(C(=O)NCCN3CCOCC3)c12 (configuration not stated),i,i
Cc1ccc(CN2C(=O)NC3(CCN(C(=O)Nc4ccc(F)c(Cl)c4)CC3)C2=O)cc1,i,+
CCOc1ccccc1C(=O)Nc1ccc(-c2cn3nc(OC)ccc3n2)cc1,i,·
SMILES,GIRK2 activator,GluA2 TARP mod
CCOc1ccc(-n2nnc3c(N4CCN(C(=O)C(C)C)CC4)ncnc32)cc1,·,i
COc1ccc(-c2ccc(=O)n(Cc3cc(C)ccc3C)n2)cc1,i,+
Cc1ccc([N+](=O)[O-])cc1NC(=O)C(=O)NCc1c(F)cccc1F,·,i
CCOC(=O)Cc1csc(NC(=O)CN2CCC(c3nnc(-c4ccco4)o3)CC2)n1,i,i
COc1ccc(F)cc1S(=O)(=O)NCC(O)c1ccc(C(F)(F)F)cc1 (configuration not stated),i,i
O=C1CCc2cc(NC(=O)NC3CCCCC3)ccc2N1,i,i
Cc1ccc(NC(=O)CCSc2ccccc2)cc1N1CCCCC1=O,i,+
Cc1nnc2ccc(N3CCN(S(=O)(=O)c4ccc(Cl)c(Cl)c4)CC3)nn12,i,i
CCCOc1ccc(S(=O)(=O)Nc2ccc3c(c2)NC(=O)C(C)(C)CO3)cc1,·,+
COCCn1c(N)c(S(=O)(=O)c2cccc(Cl)c2)c2nc3ccccc3nc21,i,+
CN(C)CCCN1C(=O)C(=O)/C(=C(/O)c2ccc(Cl)cc2)C1c1ccccn1 (configuration not stated),·,i
CCS(=O)(=O)c1cccc(C(=O)N(CCN2CCOCC2)c2nc3c(C)c(C)ccc3s2)c1,·,+
COc1ccc(OC)c(-c2nnc(NC(=O)c3ccnn3C)o2)c1,i,·
COC(=O)c1scc(-c2ccc(C)cc2)c1S(=O)(=O)Nc1ccc(OC)c(OC)c1,i,i
CCc1ccccc1NC(=O)Cn1c(=O)n(C2CC2)c(=O)c2nscc21,i,+
Cc1cc(NC(=O)C(=O)NCC2CCN(c3ccccn3)CC2)no1,i,i
COc1cc([N+](=O)[O-])ccc1NC(=O)c1ccc(=O)n(Cc2ccccc2Cl)c1,i,i
COC(=O)c1ccc(C(=O)NCC#CCN2CCCCCC2)cc1,·,i
c1ccn2cc(CSc3cc(N4CCOCC4)ncn3)nc2c1,i,+
CN(C1CCCC1)S(=O)(=O)c1ccc(C(=O)Nc2sc3c(c2C(N)=O)CCCC3)cc1,·,i
O=C(NCCn1nc(-c2cccs2)ccc1=O)NCc1ccccc1,i,i
Cc1cccc(-n2nnnc2SC(C)C(=O)Nc2cc(C)on2)c1 (configuration not stated),·,i
